IL-1B inflam inh – inflammasome signaling inhibition, IL-1 beta readout; AID 743279; THP-1 LPS/ATP IL-1B secretion, AlphaLISA, 16 h; stronger effect = lower value; activity change, % at 57.5 µM; actives 4.7% (n = 360,000); in the data active = activity change below about -50%; inconclusive = mostly about -30% to -49%; also: % is scaled to controls: 0 for no effect and ±100 for the full control effect
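THP-1 cells pretreated 1 hr with compounds (up to 57.5 uM final), then stimulated with LPS (250 ng/mL final) plus ATP (1.25 mM final); secreted IL-1B measured by AlphaLISA after 16 hr, decreased signal indicating inhibition.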
Giardia killer – Giardia lamblia killing. Giardia lamblia trophozoite viability. activity change, % at 7.66 µM, hits read low. actives 0.15% (n = 340,000). AID 540267; in the data active = activity change below about -80%; inconclusive = between about -30% and that limit;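 also: parasites exposed to compound for two days anaerobically before the ATP read; % is scaled to controls: 0 for no effect and ±100 for the full control effect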
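Trophozoite viability was measured as ATP-dependent luminescence, read 15-30 min after reagent addition. Before that, parasites at 100 cells/well were exposed to compounds for 48 h, anaerobically, at 37 deg C.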
Vif-A3G inh – Vif-A3G binding inhibition | HeLa A3G-eYFP + Vif (tagged APOBEC3G with the HIV-1 protein that degrades it), YFP fluorescence, overnight | Potency, µM (doses to about 46.1 µM), without a hit: top-dose activity, negative = active, usual class: inhibitors | actives 0.076% (n = 410,000); also: potency is read from the fitted curve at half-maximal effect; % is scaled to controls: 0 for no effect and ±100 for the full control effect; nearly all actives have a fitted effect of over 60% in size
Target sequence (Q9HC16 whole entry, looked up): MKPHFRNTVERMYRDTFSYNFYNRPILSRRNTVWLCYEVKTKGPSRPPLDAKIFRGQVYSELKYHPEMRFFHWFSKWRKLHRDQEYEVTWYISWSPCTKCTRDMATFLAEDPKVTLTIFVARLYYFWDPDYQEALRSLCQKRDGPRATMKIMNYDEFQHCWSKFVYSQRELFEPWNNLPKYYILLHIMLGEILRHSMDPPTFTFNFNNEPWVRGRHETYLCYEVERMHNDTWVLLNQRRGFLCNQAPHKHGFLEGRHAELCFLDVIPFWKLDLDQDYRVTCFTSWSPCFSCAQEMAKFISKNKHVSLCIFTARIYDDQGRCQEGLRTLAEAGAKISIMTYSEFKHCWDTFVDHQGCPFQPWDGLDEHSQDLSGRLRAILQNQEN
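HeLa cells stably expressing Vif and C-terminally eYFP-tagged A3G, seeded overnight at 37 deg C, then exposed to compound by pintool overnight at 37 deg C. Rise in yellow fluorescence (Ex 488/Em 500-530, Acumen) marks blocked Vif-driven A3G degradation.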
Vif-A3F inh – blocks the Vif interaction with APOBEC3F; actives 0.2% (n = 390,000); HeLa A3F-eYFP + Vif (tagged APOBEC3F with the HIV-1 protein that degrades it), YFP fluorescence increase; Potency, µM (titrated, usually from 46.1 µM), for inactives: top-dose activity, negative = active; also: potency is read from the fitted curve at half-maximal effect; % of control where 0% means no effect; nearly all actives have a fitted effect of over 65% in size
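HeLa cells stably expressing A3F-eYFP plus Vif, plated and incubated overnight at 37 deg C, then exposed to compounds overnight at 37 deg C. Blocked degradation read as raised yellow fluorescence (Ex 488/Em 500-530).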
SW480 rerep – DNA re-replication induction in SW480 cells; AID 624297; SW480 DNA re-replication, Hoechst DNA content imaging, 48 h; actives 1.8% (n = 340,000); Potency, µM (top dose mostly 46.1 µM), for the others: top-dose re-replication activation, hits mostly activators; also: potency is read from the fitted curve at half-maximal effect; % of control where 0% means no effect; nearly all actives have a fitted effect of over 55% in size
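DNA re-replication was detected as more nuclei of elevated Hoechst intensity after 48 hr exposure to compound (23 nL pinned per well of 250 cells).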
MCF10A rerep – inducers of DNA re-replication in MCF 10A breast cells; Potency, µM (highest dose often 46.1 µM), for inactives: top-dose activity, positive = re-replication, usual class: activators; MCF 10A DNA re-replication, Hoechst nuclear intensity, 48 h; actives 2.9% (n = 350,000); also: potency is read from the fitted curve at half-maximal effect; % of control where 0% means no effect; nearly all actives have a fitted effect of over 50% in size
The depositor's hits bear a star; ? = inconclusive; . = no result given; [ ] = dose if it differs, or a comment. Rows were chosen to be rich in hits. Some 6.9% of all compounds tested hit in one or more screens of this group. Unless noted, calls follow the shape of the dose curve; as a rule, active = well fitted curve in the direction sought with a large enough effect; inconclusive = small, poorly fitted or top-dose-only effect, or another doubt; inactive = no such curve, though single readings can be large; an effect the other way counts as inactive or inconclusive.

SMILES | IL-1B inflam inh | Giardia killer | Vif-A3G inh | Vif-A3F inh | SW480 rerep | MCF10A rerep
CN1CC(=O)Nc2cc(C(=O)O)ccc21 | . | . | -4.1% | 1.3% | . | .
CN(C)c1ccc(N=C/C=C2/N(C)c3ccccc3C2(C)C)cc1 | -63.9* | 30.2 | -10.9% | -19.5% | 5.7% | 4.6%
COc1ccc2ccccc2c1C1NC(=O)c2ccccc2N1 (centres undefined) | 12.1 | 6.3 | ? | 9.6% | 8.2µM* | 5.17µM*
CC(C)N(Cc1ccccc1)S(=O)(=O)c1ccc(N2CCCCS2(=O)=O)cc1 | . | . | -6.6% | 0.6% | . | .
CCN1CCN(c2ccc(NC(=O)Cc3ccccc3)cc2)CC1 | 10.8 | 2.2 | -1.2% | 5.2% | -3.6%[9.22 µM] | -2.8%
COc1ccc(/C(C)=N/Nc2cccc(C(=O)O)c2)cc1OC | -1.1 | -5.2 | -0.4% | 2.2% | -8.8% | 1.1%
CCc1ccccc1NC(=O)NC1CC2CCC(C1)N2Cc1cccs1 (centres undefined) | -6.4 | -10.5 | -0.4% | 2.1% | -2.4% | ?
CCc1noc(C)c1C(=O)Nc1nc(-c2ccc(OC)cc2OC)cs1 | 12.4 | 9.0 | -1.7% | -18.2% | -715.2% | 7.8%
N/C(=N\OC(=O)/C=C/c1ccccc1)c1ccncc1 | -50.2* | -4.2 | 0.2% | -34.4% | -102.0%[1.84 µM] | 14.3%
COc1ccccc1C(=O)NC1(C(F)(F)F)C(=O)Nc2c1c(=O)[nH]c(=O)n2-c1ccc(F)cc1 (centres undefined) | . | . | 3.1% | 6.7% | . | .
COc1cccc(NC(=O)CSc2c3c(nc4ccccc24)CCCC3)c1 | -96.4* | 11.8 | ? | -4.2% | 14.6% | ?
Cc1cc2c(cc(C(=O)OCC(=O)NCc3ccco3)n2C)s1 | 6.2 | -0.9 | ? | 3.7% | 10.3µM* | ?
COc1ccc(NC(=O)c2sc3nc(C)c(C(=O)Nc4ccc(C)cc4C)c(-c4cccs4)c3c2N)cc1 | . | . | 1.4% | -3.9% | . | .
CCc1ccc(C=O)cc1 | . | . | 1.0% | . | . | .
Clc1ccccc1-c1nnc(-c2ccccc2CNc2ccc(Br)cc2)o1 | . | . | -1.8% | 2.8% | . | .
O=C1c2ccc([N+](=O)[O-])cc2S(=O)(=O)N1Cc1ccccc1 | -94.4* | 12.2 | 0.8% | -7.3% | ? | ?
CCCCn1c(N)c(C(=S)NC(=O)CC(C)(C)C)c(=O)n(C)c1=O | 41.4 | -19.8 | -3.6% | -8.5% | 7.3% | 20.6µM*
Nc1nc(SCc2ccccc2)c2ncn(C3CCCCC3)c2n1 | -78.5* | 7.4 | -2.1% | 0.5% | 4.5% | ?
CC(C)c1ccc(/C=C/C(=O)Nc2nc3ccc([N+](=O)[O-])cc3s2)cc1 | 20.6 | 13.9 | -3.8% | -1.4% | -13.8% | -3.5%
C=CSc1sc(Cl)c(N2CCOCC2)c1[N+](=O)[O-] | -105.4* | -13.4 | ? | 10.9% | ? | ?
Cc1cc(C)cc(N2CCn3c2nc2c3c(=O)n(CCc3ccccc3)c(=O)n2C)c1 | . | . | 0.8% | 0.9% | . | .
Cn1c(C(=O)N2CCN(c3cccc(C(F)(F)F)c3)CC2)cc2sccc21 | -6.5 | 3.6 | -5.1% | 1.1% | 23.1µM* | ?
CSc1ccc(CNC(=O)c2ccc3c(c2)N(C)C(=O)C2CCCCN32)cc1 (centres undefined) | . | . | -3.5% | -5.5% | . | .
COC(=O)C1=CN(Cc2ccccc2)C=C(C(=O)OC)C1c1cc(F)ccc1F | -22.5 | 8.1 | -7.3% | -4.9% | ? | 20.6µM*
O=C(N/N=C/c1cn(-c2ccccc2)nc1-c1cc2ccccc2o1)c1cccnc1 | -222.3* | -0.8 | -2.9% | 2.5% | ? | ?
COc1cn(-c2ccccc2)nc1C(=O)Nc1ccc(C)cc1 | ? | -0.3 | 1.5% | 0.3% | ? | 14.1%
O=C(Cc1ccc(Cl)cc1)NCCS(=O)(=O)N1CCN(c2ccccc2F)CC1 | 4.2 | -14.8 | ? | 2.5% | ? | 18.4µM*
Cc1cc(Cl)ccc1OCc1cc(=O)n2c3c(sc2n1)CCCC3 | . | . | 2.6% | 0.2% | . | .
